# The list is not random: actives were taken first. Their share in the collection is about 19%.
# HT1080 IDH1KD tx = HT-1080 IDH1 knockdown cell toxicity (counter line); AID 686971; HT-1080 IDH1 knockdown viability, ATP luminescence, 48 h; Potency, µM (titrated, usually from 46.1 µM), most hits filed as cytotoxic; actives 2% (n = 360,000)
#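 After a 2 h attachment period, IDH1KD HT-1080 cells took pin-transferred compound for 48 h at 37 °C; ATP-based luminescence after 10 min room-temperature reagent incubation reported viability.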
# IL1B secr inh = inflammasome signaling inhibition, IL-1 beta readout. AID 743279. activity change, % at 57.5 µM. THP-1 LPS/ATP IL-1B secretion, AlphaLISA, 16 h; stronger effect = lower value. actives 4.7% (n = 360,000); in the data active means activity change below about -50%; inconclusive means mostly about -30% to -49%
#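 THP-1 cells pretreated 1 hr with compounds (up to 57.5 uM final), then stimulated with LPS (250 ng/mL final) plus ATP (1.25 mM final); secreted IL-1B measured by AlphaLISA after 16 hr, decreased signal indicating inhibition.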
# HT1080NT lethal = kills 2HG-producing HT-1080-NT fibrosarcoma cells. actives 1.6% (n = 360,000). Potency, µM (series often up to 46.1 µM), hits mostly cytotoxic. HT-1080-NT fibrosarcoma viability, CellTiter-Glo ATP luminescence, 48 h. AID 686970;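 further: NT is the 2HG producing partner of a matched IDH1 knockdown line; nearly all actives have a fitted effect of over 55% in size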
#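 Read-out is CellTiter-Glo luminescence after 10 minutes at room temperature, following 48 hours' compound treatment of HT-1080-NT cells (750 cells/well, RPMI, 5% FBS, 37 degrees C).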
# TDP1 cell CPT = DT40-hTDP1 cell growth loss with CPT; chicken DT40 Tdp1-/-;hTDP1 cells + 20 nM CPT, ATP luminescence, 48 h; Potency, µM (highest dose often 46.2 µM), most hits filed as inhibitors; actives 12% (n = 420,000); further: nearly all actives have a fitted effect of over 55% in size
#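 Cell growth measured by CellTiter-Glo luminescence after a minimum 48 h, 37 C compound exposure with 20 nM CPT in Tdp1-knockout DT40 cells stably expressing hTDP1, seeded 400/well; qHTS titration format.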
# DT40 TDP1 no CPT = qHTS for Inhibitors of human tyrosyl-DNA phosphodiesterase 1 (TDP1): qHTS in cells in absence of CPT | DT40 Tdp1-/- hTDP1 cells, no CPT, ATP luminescence, 48 h | Potency, µM (doses to about 46.2 µM), actives largely listed as inhibitors | actives 15% (n = 420,000) | AID 686978, 2013; further: nearly all actives have a fitted effect of over 55% in size
#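 DT40 Tdp1-/-;hTDP1 cells, no CPT (DMSO vehicle only), 400 cells/well; compounds pin-transferred; ≥48 hr, 37 °C; CellTiter-Glo 30 min RT dark, luminescence read.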
# Hits are given with their value; – = inactive; ? = inconclusive; · = no result shown. Unless noted, the call rests on the fitted dose curve; in most records, active means well fitted curve in the direction sought with a large enough effect; inconclusive means small, poorly fitted or top-dose-only effect, or another doubt; inactive means no such curve, though single readings can be large; an effect the other way counts as inactive or inconclusive.
SMILES,HT1080 IDH1KD tx,IL1B secr inh,HT1080NT lethal,TDP1 cell CPT,DT40 TDP1 no CPT
COc1ccc(Cc2nc3ccc(C(=O)N(C)Cc4nccs4)cc3o2)cc1OC,–,–,–,10.3µM,?
COc1c(F)c(F)c(C(=O)Nc2ccccc2N2CCN(C(=O)C(C)C)CC2)c(F)c1F,–,–,–,–,?
CCOC(=O)N1CCN(c2ccc(S(=O)(=O)N(Cc3ccccc3)Cc3ccccc3)cn2)CC1,–,–,–,13µM,13µM
O=C(CCN1C(=O)C2C3C=CC(C4CC34)C2C1=O)Oc1ccc(Br)cc1 (centres undefined),–,–,–,–,–
CCOc1ccc(NC(=O)CSc2ncn[nH]2)cc1,–,–,–,–,–
O=C(NCc1ccccc1)c1ccc(N2CCC3(CC2)CC(c2ccc(Cl)cc2)=NO3)c([N+](=O)[O-])c1,–,?,–,6.5µM,?
Cc1ccnc(NC(=O)C2CCN(S(=O)(=O)c3ccc(C)c(C)c3)CC2)c1,–,-84,–,–,–
Cc1cccc(NC(=O)c2cc(=O)c3ccccc3o2)c1,–,–,–,–,?
CCN(CC)c1nc(Nc2ccc([N+](=O)[O-])cc2)nc(N(CC)CC)n1,–,–,–,26µM,21µM
CCOC(=O)N1CCN(C(=O)c2ccc3nc(N4CCCCC4)sc3c2)CC1,–,–,–,–,?
O=C(NCc1ccc2c(c1)OCO2)c1nnc(Cc2ccc(Cl)cc2)o1,–,–,–,–,–
COc1nc(Nc2cccc(C)c2)nc(N2CCCCC2)n1,–,–,–,18µM,16µM
Cc1ccc2[nH]c(CSc3ccccc3)cc(=O)c2c1,–,–,–,18.4µM,16.4µM
Nc1nnc(SCc2ccc(Cl)cc2)s1,–,–,–,–,–
COCCCNc1nc2cc(OC)c(OC)cc2c2nc(-c3ccccc3)nn12,–,–,–,15µM,7.3µM
Cc1ccccc1NC(=O)Cc1nc(COC(=O)c2ncc(Cl)c(Cl)c2Cl)cs1,–,-88.4,–,?,?
CCn1c(=O)c(=O)[nH]c2c(=O)oc3ccc(S(=O)(=O)Nc4ccccc4)cc3c21,–,–,–,–,–
CCCCn1c(N)c(N(CCOC)C(=O)c2c(-c3ccccc3)noc2C)c(=O)[nH]c1=O,–,–,–,–,–
CN(C(=O)COC(=O)c1ccccc1SCC(=O)N1CCCC1)c1ccccc1,–,–,–,–,?
COc1cc(CN(C(=O)c2ccc(OC(C)C)cc2)C2CCS(=O)(=O)C2)cc(OC)c1OC (centres undefined),·,·,·,–,–
O=C(O)CCCNc1cc(N2CCN(C3CCCCC3)CC2)c2noc3c2c1C(=O)c1ccccc1-3,·,·,·,–,–
CCN1CCOC(=O)C1CC(=O)Nc1ccc(C)c(Cl)c1 (centres undefined),·,·,·,7.31µM,5.8µM
O=C(CCN1CCCC1)c1cccs1,–,–,–,0.73µM,1.5µM
CCOC(=O)N1CCc2c(sc3c2C(=O)NC(c2cc(OC)c(OC)c(OC)c2)N3)C1 (centres undefined),·,·,·,3.7µM,5.2µM
COC(=O)[C@@H]1CCCN1Cc1ccc2c(c1)CN(Cc1ccc3c(c1)CCO3)CCO2,·,·,·,–,–
C=C(C(=O)c1ccccc1)C(C)C(=C)C(=O)c1ccccc1,5.8µM,-103,8.2µM,5.8µM,5.8µM
O=S(=O)(c1ccccc1)N1CCN(c2nc(-c3cccs3)nc3ccccc23)CC1,·,·,·,12.6µM,?
Cc1c(N=C2NN=C(c3c[nH]c4ccccc34)CS2)c(=O)n(-c2ccccc2)n1C,–,–,–,–,–
CC(=O)OCC1(C)CN(c2ccccc2)N(C(=O)c2ccc(C(C)(C)C)cc2)C1=O (centres undefined),?,–,?,?,?

# Assay outcomes: PubChem, National Center for Advancing Translational Sciences (NCATS)
